Source: PubChem BioAssay AID990 (National Center for Advancing Translational Sciences (NCATS), 2007)
Activity calls are given as the source filed them.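 How the source made its calls: active means compound that made reporter-free parental cells show up as glowing objects under laser imaging, so likely a fluorescent false positive; inactive means the rest.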

Test: Parental Cell Counter Screen Assay for Epigenetic Modulators
Conditions: parental c127i cells, compound fluorescence imaging, 30 h
Description: NIH Molecular Libraries Screening Centers Network [MLSCN] NIH Chemical Genomics Center [NCGC] MLSCN Grant: 1 X01 MH079860-01 Assay Provider: Elisabeth D. Martinez, University of Texas SW Medical Center NCGC Assay Overview: This assay is a counter screen for the Locus Derepression (LDR) assay (PubChem AID 597). The LDR assay detects the derepression of a GFP reporter that is stably integrated in a region of the genome of murine c127i mammary cells that is presumably silenced. Compounds that cause derepression of the locus to express GFP are identified by enumerating GFP positive cells using a laser-scanning microplate cytometer. […] Compounds active in the parental c127i cells are likely fluorescent.
NCGC Assay Protocol Summary: Two hundred and fifty cells in 5 uL per well were dispensed into black, clear-bottom 1536-well plates. Twenty-three nL compound was transferred to the assay plate and cells were incubated 30 hours at 37 C. Medium was removed, cells were washed two times with PBS, and fluorescent cells were enumerated as objects between the sizes of 20 to 120 um width and depth using a laser-scanning microplate imager (Acumen Explorer Ex3, TTP Labtech).

Compound | Potency | outcome
CCN(CC)c1ccc2cc(-c3nc4ccccc4[nH]3)c(=O)oc2c1 | 410 nM [fluorescent] (active) | 
Cc1cc(C)n(-c2nc(NC(C)(C)C)nc(NC(C)(C)C)n2)n1 |  | inactive
COc1ccc(C)cc1N=Nc1ccc(O)c2ncccc12 |  | inactive
CCCCC1CC1C(=O)Nc1ccc(OC)c(OC)c1 (configuration not stated) |  | inactive
CCNc1nc(NCC)nc(-n2cc(C(=O)c3cc(Cl)ccc3O)cn2)n1 |  | inactive
O=C(Oc1cccc2cccnc12)c1ccc(Br)o1 |  | inactive
CN(C)C(=O)CSc1cccc2cccnc12 |  | inactive
